# Several values for one entry are separate records, joined by “and”; a condition that tells them apart may be missing. Identical values can stand only once. The panel holds about 79,000 compounds, 15% with a hit somewhere; the sample as a whole holds those more often. More than one record can exist for a structure, and the calls need not agree. Activity calls are given as the source filed them. No stated cut-off is given here; in the data, active means growth inhibition above about 70%; inactive means the rest.
# Key:
# [1] = NCI Yeast Anticancer Drug Screen. Data for the rad52 strain (AID 147);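 further: 0% = growth of vehicle-treated control cultures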; conditions: S. cerevisiae rad52 mutant growth inhibition, stronger effect = higher value
# How it was run: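 Screen used a yeast mutant impaired in DNA repair. After compound exposure, growth was measured. Values reflect inhibition compared with vehicle-treated cells.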
# [2] = NCI Yeast Anticancer Drug Screen. Data for the wt1 strain (AID 149);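 further: 0% = growth of vehicle-treated wt1 cultures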; conditions: S. cerevisiae wt1 strain (SPY 50644) growth inhibition, stronger effect = higher value
# How it was run: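 Vehicle-normalised growth inhibition; strain wt1; compound exposure.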
# [3] = NCI Yeast Anticancer Drug Screen. Data for the rad50EPP+ strain (AID 151);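 further: 0% = growth of vehicle-treated control cultures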; conditions: S. cerevisiae rad50 mutant strain, stronger effect = higher value
# How it was run: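 Exposing the rad50EPP+ strain to each compound, growth was compared with vehicle-only cultures to give inhibition.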
# [4] = NCI Yeast Anticancer Drug Screen. Data for the mgt1 strain (AID 153); conditions: S. cerevisiae mgt1 mutant growth inhibition, stronger effect = higher value
# How it was run: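 Genetically defined yeast (mgt1) treated with compound; inhibition of growth expressed against vehicle-treated controls.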
# [5] = NCI Yeast Anticancer Drug Screen. Data for the rad50 strain (AID 155);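 further: 0% = growth of vehicle-only cultures of the same strain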; conditions: S. cerevisiae rad50 strain growth inhibition, stronger effect = higher value
# How it was run: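 A DNA repair-deficient yeast mutant serves as the test organism; compound-induced growth inhibition is calculated against vehicle-treated cells.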
# [6] = NCI Yeast Anticancer Drug Screen. Data for the mec2-1 strain (AID 157); conditions: S. cerevisiae mec2-1 strain, stronger effect = higher value
# How it was run: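 Readout is yeast growth inhibition, normalised to vehicle-treated controls, in the mec2-1 strain exposed to compound.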
# [7] = NCI Yeast Anticancer Drug Screen. Data for the rad14 strain (AID 159);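 further: 0% = growth of vehicle-treated control cultures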; conditions: S. cerevisiae rad14 strain growth inhibition, stronger effect = higher value
# How it was run: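 Vehicle-treated cultures served as the baseline for growth inhibition of a DNA repair-mutant yeast strain exposed to each compound.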
# [8] = NCI Yeast Anticancer Drug Screen. Data for the sgs1 mgt1 strain (AID 161);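 further: 0% = growth of cultures given vehicle only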; conditions: S. cerevisiae sgs1 mgt1 strain, stronger effect = higher value
# How it was run: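 Percent growth inhibition was derived by comparing compound-exposed mutant yeast with vehicle-exposed cultures. The strain carries alterations in DNA damage repair.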
# [9] = NCI Yeast Anticancer Drug Screen. Data for the CLN2oe strain (AID 163);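 further: 0% = growth of vehicle-only control cultures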; conditions: S. cerevisiae CLN2oe strain, stronger effect = higher value
# How it was run: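 Values reflect how much compound exposure reduced yeast growth, referenced to vehicle-exposed cells. Assay organism is a strain with a defined genetic change affecting cell-cycle control.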
# [10] = NCI Yeast Anticancer Drug Screen. Data for the cln2 rad14 strain (AID 165);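 further: 0% = growth equal to vehicle treated cultures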; conditions: S. cerevisiae cln2 rad14 strain, stronger effect = higher value
# How it was run: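 Relative to vehicle controls, growth inhibition of compound-treated cln2 rad14 yeast was recorded.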
# [11] = NCI Yeast Anticancer Drug Screen. Data for the bub3 strain (AID 167); conditions: S. cerevisiae bub3 mutant strain, stronger effect = higher value
# How it was run: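 Inhibition values come from growth of compound-treated mutant yeast normalised to vehicle-treated controls.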
# [12] = NCI Yeast Anticancer Drug Screen. Data for the wt2 strain (AID 169);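 further: 0% = growth of vehicle-treated yeast cultures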; conditions: S. cerevisiae wt2 strain growth inhibition, stronger effect = higher value
# How it was run: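 Values express reduction in yeast growth under compound treatment, referenced to vehicle-treated cells.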
# [13] = NCI Yeast Anticancer Drug Screen. Data for the mlh1 strain (AID 171);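 further: 0% = growth of vehicle-treated control cultures of the same strain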; conditions: S. cerevisiae mlh1 strain growth inhibition, stronger effect = higher value
# How it was run: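 Steps: expose the defined-mutant yeast strain to compound; expose a parallel culture to vehicle; measure growth; express compound effect as inhibition relative to the vehicle culture.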
# [14] = NCI Yeast Anticancer Drug Screen. Data for the sgs1 strain (AID 173);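 further: 0% = growth of vehicle-only control cultures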; conditions: S. cerevisiae sgs1 mutant, stronger effect = higher value
# How it was run: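 Treat defined-mutant yeast with compound; measure growth; calculate inhibition relative to vehicle-treated cells.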
# [15] = NCI Yeast Anticancer Drug Screen. Data for the mlh1 rad18 strain (AID 175); conditions: S. cerevisiae mlh1 rad18 strain growth inhibition, stronger effect = higher value
# How it was run: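 Test agents were incubated with a yeast strain of defined genotype (DNA damage repair defect). Inhibition of growth was derived by comparison with vehicle-exposed cultures.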
# [16] = at 5.0 µM (retest, dose inferred, filed as 0.5)
# [17] = at 50.0 µM (retest, dose inferred, filed as 5.0)
smiles,measurement,setting,value
O=C(O)C1C2c3ccccc3C(c3ccccc32)C1C(=O)O (stereo not drawn),growth inhibition,[1]; at 1.2 µM,-1% (inactive)
same,growth inhibition,[1]; at 3.7 µM,-1% (inactive)
same,growth inhibition,[1]; at 11.0 µM,2% (inactive)
same,growth inhibition,[1]; at 33.0 µM,0% (inactive)
same,growth inhibition,[1]; at 100.0 µM,11% (inactive)
same,growth inhibition,[2]; at 1.2 µM,-3% (inactive)
same,growth inhibition,[2]; at 3.7 µM,-3% (inactive)
same,growth inhibition,[2]; at 11.0 µM,-2% (inactive)
same,growth inhibition,[2]; at 33.0 µM,-1% (inactive)
same,growth inhibition,[2]; at 100.0 µM,-2% (inactive)
same,growth inhibition,[3]; at 1.2 µM,-4% (inactive)
same,growth inhibition,[3]; at 3.7 µM,-3% (inactive)
same,growth inhibition,[3]; at 11.0 µM,2% (inactive)
same,growth inhibition,[3]; at 33.0 µM,-3% (inactive)
same,growth inhibition,[3]; at 100.0 µM,-4% (inactive)
same,growth inhibition,[4]; at 1.2 µM,-3% (inactive)
same,growth inhibition,[4]; at 3.7 µM,-2% (inactive)
same,growth inhibition,[4]; at 11.0 µM,-2% (inactive)
same,growth inhibition,[4]; at 33.0 µM,-2% (inactive)
same,growth inhibition,[4]; at 100.0 µM,0% (inactive)
same,growth inhibition,[5]; at 1.2 µM,0% (inactive)
same,growth inhibition,[5]; at 3.7 µM,4% (inactive)
same,growth inhibition,[5]; [16],7% (inactive)
same,growth inhibition,[5]; at 11.0 µM,4% (inactive)
same,growth inhibition,[5]; at 33.0 µM,3% (inactive)
same,growth inhibition,[5]; [17],47% (inactive)
same,growth inhibition,[5]; at 50.0 µM,52.6% (inactive) and -32.8% (inactive)
same,growth inhibition,[5]; at 100.0 µM,12% (inactive)
same,growth inhibition,[6]; at 1.2 µM,-2% (inactive)
same,growth inhibition,[6]; at 3.7 µM,-5% (inactive)
same,growth inhibition,[6]; [16],-7% (inactive)
same,growth inhibition,[6]; at 11.0 µM,-3% (inactive)
same,growth inhibition,[6]; at 33.0 µM,-2% (inactive)
same,growth inhibition,[6]; [17],-1% (inactive)
same,growth inhibition,[6]; at 50.0 µM,86.6% (active) and -20.4% (inactive)
same,growth inhibition,[6]; at 100.0 µM,-1% (inactive)
same,growth inhibition,[7]; at 1.2 µM,-2% (inactive)
same,growth inhibition,[7]; at 3.7 µM,1% (inactive)
same,growth inhibition,[7]; at 11.0 µM,0% (inactive)
same,growth inhibition,[7]; at 33.0 µM,-2% (inactive)
same,growth inhibition,[7]; at 100.0 µM,2% (inactive)
same,growth inhibition,[8]; [16],-5% (inactive)
same,growth inhibition,[8]; [17],16% (inactive)
same,growth inhibition,[8]; at 50.0 µM,52.7% (inactive) and -33% (inactive)
same,growth inhibition,[9]; at 1.2 µM,-4% (inactive)
same,growth inhibition,[9]; at 3.7 µM,2% (inactive)
same,growth inhibition,[9]; at 11.0 µM,-4% (inactive)
same,growth inhibition,[9]; at 33.0 µM,-3% (inactive)
same,growth inhibition,[9]; at 100.0 µM,1% (inactive)
same,growth inhibition,[10]; [16],3% (inactive)
same,growth inhibition,[10]; [17],10% (inactive)
same,growth inhibition,[10]; at 50.0 µM,25% (inactive) and 11.1% (inactive)
same,growth inhibition,[11]; at 1.2 µM,-4% (inactive)
same,growth inhibition,[11]; at 3.7 µM,-3% (inactive)
same,growth inhibition,[11]; [16],2% (inactive)
same,growth inhibition,[11]; at 11.0 µM,-5% (inactive)
same,growth inhibition,[11]; at 33.0 µM,-2% (inactive)
same,growth inhibition,[11]; [17],17% (inactive)
same,growth inhibition,[11]; at 50.0 µM,71.2% (active) and -29.5% (inactive)
same,growth inhibition,[11]; at 100.0 µM,-2% (inactive)
same,growth inhibition,[12]; at 1.2 µM,0% (inactive)
same,growth inhibition,[12]; at 3.7 µM,-10% (inactive)
same,growth inhibition,[12]; at 11.0 µM,5% (inactive)
same,growth inhibition,[12]; at 33.0 µM,-1% (inactive)
same,growth inhibition,[12]; at 100.0 µM,-16% (inactive)
same,growth inhibition,[13]; at 1.2 µM,-4% (inactive)
same,growth inhibition,[13]; at 3.7 µM,-4% (inactive)
same,growth inhibition,[13]; at 11.0 µM,-1% (inactive)
same,growth inhibition,[13]; at 33.0 µM,-4% (inactive)
same,growth inhibition,[13]; at 100.0 µM,1% (inactive)
same,growth inhibition,[14]; at 1.2 µM,-12% (inactive)
same,growth inhibition,[14]; at 3.7 µM,-22% (inactive)
same,growth inhibition,[14]; at 11.0 µM,-3% (inactive)
same,growth inhibition,[14]; at 33.0 µM,5% (inactive)
same,growth inhibition,[14]; at 100.0 µM,12% (inactive)
same,growth inhibition,[15]; [16],3% (inactive)
same,growth inhibition,[15]; [17],69% (inactive)
same,growth inhibition,[15]; at 50.0 µM,37.1% (inactive) and -42.5% (inactive)

# Source: PubChem BioAssay (NCI)
